Source: PubChem BioAssay
eIF4H inh = inhibitors of RNA binding by human eIF4H. eIF4H fluorescence polarization binding assay. inhibition, % at 35 µM. actives 0.94% (n = 290,000). AID 2012;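 further: calls also rest on retests at 20 µM and on dose response follow-up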
PABP1 MLLE inh = blocks PAM2 peptide binding to the PABP1 MLLE domain; P11940; GST-MLLE / FITC-PAM2 fluorescence polarization; inhibition, % at 20 µM; actives 0.36% (n = 360,000); in the data active means inhibition above about 35%, passing the limit was not always enough;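 further: plate controls were DMSO wells with GST-MLLE for no effect and wells lacking GST-MLLE protein for full effect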
14-3-3 Bad inh = disrupts binding of bovine 14-3-3 zeta to phospho-Bad peptide; P63103; TR-FRET 14-3-3zeta/Dy647-pBad peptide displacement, 1 h; inhibition, % at 21.7 µM; actives 0.71% (n = 220,000);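 active means inhibition above about 70%, limit read from the data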;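 further: 0% = full 14-3-3 plus peptide FRET controls and 100% = background without 14-3-3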
PABP polyA inh = blocks human PABP binding to poly(A) RNA. actives 1% (n = 290,000). fluorescence polarization. calls only at 35 µM. P11940;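 further: calls also rest on retests at 20 µM and on dose response follow-up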
eIF4E 4G PPI = inhibitors of eIF4E and eIF4G interaction in translation initiation | P63073+Q04637 | TR-FRET eIF4E-eIF4GI(517-606) binding, 2 h | inhibition, % at 21.7 µM | actives 0.37% (n = 220,000) | AID 782;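 active means inhibition above about 30%, limit read from the data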;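 further: 0% = full FRET control wells and 100% = background wells lacking eIF4GI fragment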
Target sequence (P63073 whole entry, looked up, the tested form may be a part): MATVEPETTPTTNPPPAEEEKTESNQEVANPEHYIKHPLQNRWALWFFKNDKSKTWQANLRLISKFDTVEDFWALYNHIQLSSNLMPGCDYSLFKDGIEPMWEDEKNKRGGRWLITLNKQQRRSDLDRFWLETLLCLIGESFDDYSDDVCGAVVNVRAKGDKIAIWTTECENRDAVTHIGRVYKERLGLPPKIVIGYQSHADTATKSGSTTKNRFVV
Target sequence (Q04637 whole entry, looked up, the tested form may be a part): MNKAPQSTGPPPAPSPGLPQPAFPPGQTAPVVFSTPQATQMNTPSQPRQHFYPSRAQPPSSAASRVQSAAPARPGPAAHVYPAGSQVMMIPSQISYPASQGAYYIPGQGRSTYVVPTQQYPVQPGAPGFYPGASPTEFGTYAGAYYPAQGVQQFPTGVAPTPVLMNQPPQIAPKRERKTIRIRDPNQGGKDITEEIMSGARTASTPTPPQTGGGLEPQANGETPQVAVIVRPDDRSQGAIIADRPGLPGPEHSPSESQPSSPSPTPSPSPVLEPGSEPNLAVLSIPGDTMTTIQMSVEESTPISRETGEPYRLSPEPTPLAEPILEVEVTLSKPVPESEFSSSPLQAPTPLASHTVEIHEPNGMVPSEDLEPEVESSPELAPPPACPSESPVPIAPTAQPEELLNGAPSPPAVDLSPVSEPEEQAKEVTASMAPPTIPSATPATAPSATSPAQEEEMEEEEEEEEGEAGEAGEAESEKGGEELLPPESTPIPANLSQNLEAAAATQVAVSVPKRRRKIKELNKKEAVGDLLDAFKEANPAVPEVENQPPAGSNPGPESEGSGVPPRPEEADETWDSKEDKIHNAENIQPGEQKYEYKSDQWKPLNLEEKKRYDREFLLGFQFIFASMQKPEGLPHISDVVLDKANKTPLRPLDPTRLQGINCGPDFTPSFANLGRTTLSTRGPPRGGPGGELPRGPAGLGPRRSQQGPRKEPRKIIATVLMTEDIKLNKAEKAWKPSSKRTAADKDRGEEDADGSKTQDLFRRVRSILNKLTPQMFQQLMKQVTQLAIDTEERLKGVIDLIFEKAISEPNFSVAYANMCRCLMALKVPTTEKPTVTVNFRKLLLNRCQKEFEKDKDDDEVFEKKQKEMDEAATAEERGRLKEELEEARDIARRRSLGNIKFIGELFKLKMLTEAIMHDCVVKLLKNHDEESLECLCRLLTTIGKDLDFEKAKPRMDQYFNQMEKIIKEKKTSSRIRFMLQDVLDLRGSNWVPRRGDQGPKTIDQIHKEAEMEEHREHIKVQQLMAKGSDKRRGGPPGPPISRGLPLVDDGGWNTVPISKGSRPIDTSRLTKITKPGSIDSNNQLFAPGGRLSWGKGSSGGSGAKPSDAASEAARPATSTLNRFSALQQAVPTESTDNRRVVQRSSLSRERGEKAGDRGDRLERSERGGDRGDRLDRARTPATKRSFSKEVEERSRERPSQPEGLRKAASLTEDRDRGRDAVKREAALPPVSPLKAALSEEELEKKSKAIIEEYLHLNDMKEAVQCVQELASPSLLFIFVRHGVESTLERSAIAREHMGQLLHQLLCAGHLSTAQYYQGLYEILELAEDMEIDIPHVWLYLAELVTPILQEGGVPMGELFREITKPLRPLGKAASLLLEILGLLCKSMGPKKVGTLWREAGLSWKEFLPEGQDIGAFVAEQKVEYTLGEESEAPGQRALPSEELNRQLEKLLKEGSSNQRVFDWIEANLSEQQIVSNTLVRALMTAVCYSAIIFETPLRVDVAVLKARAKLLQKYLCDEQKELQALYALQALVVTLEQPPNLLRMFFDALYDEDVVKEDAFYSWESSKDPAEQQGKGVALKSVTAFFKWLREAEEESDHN
* marks the source's active call; other numbers are inactive results. A selection: hits, their analogues and other compounds. The true share with any hit is near 1.9%. Unless noted, how the calls were made is not given here.

Screening CCOC(=O)N1CCN(C(=O)CNS(=O)(=O)c2cccs2)CC1 returned eIF4H inh -5, PABP1 MLLE inh 5, 14-3-3 Bad inh 4, PABP polyA inh inactive and eIF4E 4G PPI 1.
`O=C(COc1ccc(C(=S)N2CCOCC2)cc1Cl)Nc1ccccc1Cl` gave eIF4H inh 9, PABP1 MLLE inh 41*, 14-3-3 Bad inh -11, PABP polyA inh inactive and eIF4E 4G PPI 6.
`CCOCc1nnc(NC(=O)c2cc(OC)c(OC)cc2[N+](=O)[O-])s1` gave eIF4H inh 7, PABP1 MLLE inh 14, 14-3-3 Bad inh -10, PABP polyA inh inactive and eIF4E 4G PPI 1.
For COc1cc(OC)cc(C(=O)NCc2ccc3c(c2)cc(C)n3C)c1 the results were eIF4H inh 69, PABP1 MLLE inh 78, 14-3-3 Bad inh -9, PABP polyA inh inactive and eIF4E 4G PPI -3.
For CCCCNC(=S)NNC(=O)c1cc(C2CC2)nc2ccccc12 the results were eIF4H inh 2, PABP1 MLLE inh -5 and PABP polyA inh inactive.
c1ccc(Nc2nc3ccccc3n3nnnc23)cc1 was read as eIF4H inh inconclusive, PABP1 MLLE inh 22, 14-3-3 Bad inh -4, PABP polyA inh inconclusive and eIF4E 4G PPI 4.
`CC(C)C1Nc2ccc(S(N)(=O)=O)cc2C2C=CCC21` (centres undefined) gave eIF4H inh 24, PABP1 MLLE inh 2, 14-3-3 Bad inh 1, PABP polyA inh inactive and eIF4E 4G PPI -1.
O=C1NN(CCO)C(=S)Nc2ccccc21 was read as PABP1 MLLE inh 36*.
`CCn1c(C)nc2cc(S(=O)(=O)Nc3ccc(C)cc3)ccc21` gave eIF4H inh 8, PABP1 MLLE inh -139, 14-3-3 Bad inh 6, PABP polyA inh active and eIF4E 4G PPI 0.
For COc1ccc(N2Cc3cccc(C(=O)NC(C)CCc4ccco4)c3C2=O)cc1 (centres undefined) the results were eIF4H inh 88*, PABP1 MLLE inh -19, 14-3-3 Bad inh -9, PABP polyA inh active and eIF4E 4G PPI 5.
`O=C(CN1CCOCC1)Nc1c2c(nc3ccccc13)N(Cc1ccccc1)CC2` gave eIF4H inh -6, PABP1 MLLE inh 4, 14-3-3 Bad inh 77*, PABP polyA inh inactive and eIF4E 4G PPI -2.
Screening C[C@H](NC(=O)c1[nH]cnc1C(=O)Nc1ccc(CNC(=O)OC(C)(C)C)cc1)C(=O)OC(C)(C)C returned eIF4H inh 1, PABP1 MLLE inh -6, 14-3-3 Bad inh -10, PABP polyA inh inactive and eIF4E 4G PPI -6.
O=C(CSc1nnc(-c2ccco2)o1)c1ccccc1 was read as eIF4H inh 14, PABP1 MLLE inh 15, 14-3-3 Bad inh -4, PABP polyA inh inactive and eIF4E 4G PPI -4.
Screening COc1cc([N+](=O)[O-])cc(/C=N/NC(=O)CC#N)c1O returned eIF4H inh 90, 14-3-3 Bad inh 12, PABP polyA inh inactive and eIF4E 4G PPI 2.
Screening COc1ccc(C2C3=C(CC(C)(C)CC3=O)Nc3c2c(=O)n(C)c(=O)n3C)cc1OC (centres undefined) returned eIF4H inh active, PABP1 MLLE inh 3, 14-3-3 Bad inh -3, PABP polyA inh inactive and eIF4E 4G PPI -3.
For Nc1cccc2c(=O)c3ccccc3[nH]c12 the results were eIF4H inh 92*, PABP1 MLLE inh -51 and PABP polyA inh active.
For O=C(NN(C(=O)c1ccccc1)c1ccccc1)c1ccccc1 the results were eIF4H inh -1, PABP1 MLLE inh 4, 14-3-3 Bad inh -6, PABP polyA inh inactive and eIF4E 4G PPI -3.
`COc1ccccc1CN(Cc1cc2cc3c(cc2[nH]c1=O)OCCO3)Cc1nnnn1Cc1ccco1` gave eIF4H inh 58*, PABP1 MLLE inh 7, 14-3-3 Bad inh 0, PABP polyA inh active and eIF4E 4G PPI -5.
Screening O=C(Cc1nnc(NC(=O)c2ccccc2)s1)N/N=C\c1ccc(O)c(O)c1 returned eIF4H inh 59*, PABP1 MLLE inh -10 and PABP polyA inh inactive.
`COc1cc(CCC(=O)Nc2cccc(C(F)(F)F)c2)cc(OC)c1OC` gave eIF4H inh 2, PABP1 MLLE inh 9, 14-3-3 Bad inh -4, PABP polyA inh inactive and eIF4E 4G PPI -5.
`CC(=O)O[C@H]1[C@H](C)OC=C[C@@H]1OC(C)=O` gave eIF4H inh -2, PABP1 MLLE inh -6 and PABP polyA inh inactive.
Screening CC(C)(C)OC(=O)[C@H](Cc1ccccc1)NC(=O)c1ncn2c1c(=O)[nH]c1ccc(Br)cc12 returned PABP1 MLLE inh 4.
For Cn1c(=O)oc2cc(S(=O)(=O)NCc3cccnc3)ccc21 the results were eIF4H inh 65, PABP1 MLLE inh 2, 14-3-3 Bad inh 4, PABP polyA inh active and eIF4E 4G PPI -2.
`COc1ccc(N=c2ssnc2Cl)cc1` gave eIF4H inh 2, PABP1 MLLE inh 26, 14-3-3 Bad inh 29, PABP polyA inh inactive and eIF4E 4G PPI 30*.
`COc1ccc(C(=O)NC2(C(F)(F)F)N=C3SCCN3C2=O)cc1` (centres undefined) gave eIF4H inh -2, PABP1 MLLE inh 40*, 14-3-3 Bad inh 5, PABP polyA inh inactive and eIF4E 4G PPI 1.
For Cc1ccc2c(c1)c(C)cc(=O)n2CCC(=O)O the results were eIF4H inh 88*, PABP1 MLLE inh 8, 14-3-3 Bad inh 44, PABP polyA inh inactive and eIF4E 4G PPI 11.
For Cc1ccc(S(=O)(=O)N2CCCCC2)cc1NC(=S)NC(=O)c1ccco1 the results were eIF4H inh -12, PABP1 MLLE inh 40*, 14-3-3 Bad inh -4, PABP polyA inh inactive and eIF4E 4G PPI 5.
Screening CSc1[nH]c(=O)c(C(=O)O)cc1C#N returned eIF4H inh 14, PABP1 MLLE inh 0, 14-3-3 Bad inh 71*, PABP polyA inh inactive and eIF4E 4G PPI 6.
COc1ccccc1C(=O)NCC1(c2ccccc2)CCCC1 was read as eIF4H inh -7, PABP1 MLLE inh 3, 14-3-3 Bad inh 3, PABP polyA inh inactive and eIF4E 4G PPI 0.
Screening O=C(CNS(=O)(=O)c1c(Cl)cccc1Cl)OCC(=O)c1ccc[nH]1 returned eIF4H inh 79, PABP1 MLLE inh -13, 14-3-3 Bad inh 12, PABP polyA inh inactive and eIF4E 4G PPI 17.
Screening O=C(N/N=C1\C(=O)c2cccc3cccc1c23)c1ccc(O)cc1 returned eIF4H inh 28, PABP1 MLLE inh -9, 14-3-3 Bad inh 3, PABP polyA inh inactive and eIF4E 4G PPI 6.
`COc1ccc(S(=O)(=O)N2CCN(C(=O)Cc3ccsc3)CC2)cc1` gave PABP1 MLLE inh -23.
For NC(=S)N=Nc1c(O)n(CCCl)c2ccc(Br)cc12 the results were eIF4H inh 10, PABP1 MLLE inh 32, 14-3-3 Bad inh -5, PABP polyA inh inactive and eIF4E 4G PPI 1.
`COc1ccc(CCC(=O)N(C)CC(=O)Nc2ccc(Cl)c(C(F)(F)F)c2)cc1` gave eIF4H inh 5, PABP1 MLLE inh 0 and PABP polyA inh inactive.
